Data reported in the supplement of paper PMC13380429.
A number with no mark means an inactive call.

Test system: Vero E6 infected with SARS-CoV-2
Experiment: inhibition of SARS-CoV-2 cytopathic effect; higher = more antiviral protection, active = above 15
Details: 48 h

Row | Compound | inhibition of SARS-CoV-2 cytopathic effect (1 nM) | inhibition of SARS-CoV-2 cytopathic effect (8.33 nM) | inhibition of SARS-CoV-2 cytopathic effect (100 nM) | inhibition of SARS-CoV-2 cytopathic effect (833.33 nM) | inhibition of SARS-CoV-2 cytopathic effect (10000 nM)
1 | NCCc1cc(O)c(O)cc1O [oxidopamine] | -2.92% | 0.45% | -2.01% | -2.87% | -3.37%
2 | Cc1cc(C)cc(NC(=O)Cc2ccc(OC(C)(C)C(=O)O)cc2)c1 [efaproxiral] | -0.22% | -2.52% | 1.44% | 1.37% | -1.51%
3 | CC(C)N(CCCNC(=O)Nc1ccc(C(C)(C)C)cc1)C[C@H]1O[C@@H](n2cc(Br)c3c(N)ncnc32)[C@H](O)[C@@H]1O | 0.32% | 9.52% | -1.5% | -1.25% | 0.03%
4 | CC(=O)NO [acetohydroxamic-acid] | 4.31% | 3.09% | -3.04% | 2.55% | 3.32%
5 | CN1CCN2c3c(cccc31)[C@@H]1CN(CCCC(=O)c3ccc(F)cc3)CC[C@@H]12 [lumateperone] | -2.67% | 2.96% | 2.88% | 2.75% | 2.86%
6 | CC(COc1ccccc1Cc1ccccc1)N1CCCCC1 (stereo not given) [benproperine] | -1.82% | 0.63% | -0.71% | -3.69% | -3.54%
7 | CN(C)c1ccccc1CN1CCCN(Cc2ccccc2N(C)C)C1c1ccncc1 | 0.09% | 1.84% | 0.14% | 0.48% | 21% (active)
8 | Cc1cc(NCCO)nc(-c2ccc(Br)cc2)n1 | 1.81% | -1.79% | -0.15% | 0.73% | -2.57%
9 | NCc1ccc(S(N)(=O)=O)cc1 [mafenide] | 0.46% | 1.5% | 1.54% | 2.7% | -2.32%
10 | O=C(c1ccc(F)cc1)C1CCN(CCCCc2ccccc2)CC1 [4-(4-fluorobenzoyl)-1-(4-phenylbutyl)-piperidine] | -4.06% | -1.58% | -0.19% | 1.25% | -4.47%
11 | CC[C@H](CC[C@@H](C)[C@H]1CC[C@H]2[C@@H]3CC=C4C[C@@H](O)CC[C@]4(C)[C@H]3CC[C@]12C)C(C)C [beta-Sitosterol] | 0.66% | 2.31% | 1.23% | -2.15% | -1.08%
12 | Nc1ccc(-c2nc3ccc(-c4nc5ccc(N)cc5[nH]4)cc3[nH]2)cc1 | -0.32% | 0.21% | -0.94% | 2.79% | 6.35%
13 | CNc1cc2c(Nc3cccc(Br)c3)ncnc2cn1 | -1.96% | -0.58% | -1.36% | -4.84% | -2.22%
14 | COC(=O)C1=C(C)NC(C)=C(C(=O)OC/C=C/c2ccccc2)C1c1cccc([N+](=O)[O-])c1 (stereo not given) [pranidipine] | 1.87% | 0.47% | -0.57% | 1.4% | 8.67%
15 | COC[C@H](NC(=O)c1cnc(C)s1)C(=O)N[C@@H](COC)C(=O)N[C@@H](Cc1ccccc1)C(=O)[C@@]1(C)CO1 [oprozomib] | 0.33% | 3.66% | 38.6% (active) | 34.5% (active) | 24.7% (active)
16 | O=C(Nc1cccc(Nc2ncc(Br)c(NCCc3cnc[nH]3)n2)c1)N1CCCC1 | -2.91% | -2.57% | -1% | -2.29% | -4.48%
17 | CCC(NC(C)C)C(O)c1ccc(O)c2[nH]c(=O)ccc12 (stereo not given) [procaterol] | -1.54% | 0.18% | -2.76% | -0.33% | -1.47%
18 | OC[C@H]1O[C@@H](O[C@@H]2[C@H](O)[C@@H](O)[C@H](O[C@H]3[C@H](O)[C@@H](O)C(O)O[C@@H]3CO)O[C@@H]2CO)[C@H](O)[C@@H](O)[C@H]1O (stereo not given in full) [4-galactosyllactose] | -1.88% | -2.42% | 1.58% | 0.18% | -0.03%
19 | COc1ccc(C(C)=O)c(O)c1 [paeonol] | 1.08% | 1.99% | 2.76% | 0.69% | -4.98%
20 | CC(C)[C@H]1c2ccc(F)cc2CC[C@@]1(CCN(C)CCCc1nc2ccccc2[nH]1)OC(=O)C1CC1 | 1.78% | 2.76% | 7.24% | -2.65% | -19.3%
